Assay results: PubChem BioAssay AID933 (National Center for Advancing Translational Sciences (NCATS), 2007)
Inconclusive results are not listed. Active and inactive are the calls of the source. Calls follow the shape of the dose curve; as a rule, active = well fitted activation curve with a large enough effect in the signal ratio, with a control signal flat; inconclusive = small, poorly fitted or top-dose-only effect, or a change in a side signal; inactive = flat fitted curve, though single readings scatter; the % refers to the signal ratio.

biological target: Thyrotropin receptor (Homo sapiens) (UniProt P16473); assay: Secondary Concentration-Response Assay for Agonists of the Thyroid Stimulating Hormone Receptor: HTRF Activity Detection; details: HEK293-TSHR cells, cAMP HTRF ratio, 30 min; series mostly up to 91.7 µM; activation: at the top concentration;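 also: HEK 293 cells stably expressing human TSHR with RO 20-1724 phosphodiesterase inhibitor; % of control where 0% means no effect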
Sequence (P16473 whole entry, looked up): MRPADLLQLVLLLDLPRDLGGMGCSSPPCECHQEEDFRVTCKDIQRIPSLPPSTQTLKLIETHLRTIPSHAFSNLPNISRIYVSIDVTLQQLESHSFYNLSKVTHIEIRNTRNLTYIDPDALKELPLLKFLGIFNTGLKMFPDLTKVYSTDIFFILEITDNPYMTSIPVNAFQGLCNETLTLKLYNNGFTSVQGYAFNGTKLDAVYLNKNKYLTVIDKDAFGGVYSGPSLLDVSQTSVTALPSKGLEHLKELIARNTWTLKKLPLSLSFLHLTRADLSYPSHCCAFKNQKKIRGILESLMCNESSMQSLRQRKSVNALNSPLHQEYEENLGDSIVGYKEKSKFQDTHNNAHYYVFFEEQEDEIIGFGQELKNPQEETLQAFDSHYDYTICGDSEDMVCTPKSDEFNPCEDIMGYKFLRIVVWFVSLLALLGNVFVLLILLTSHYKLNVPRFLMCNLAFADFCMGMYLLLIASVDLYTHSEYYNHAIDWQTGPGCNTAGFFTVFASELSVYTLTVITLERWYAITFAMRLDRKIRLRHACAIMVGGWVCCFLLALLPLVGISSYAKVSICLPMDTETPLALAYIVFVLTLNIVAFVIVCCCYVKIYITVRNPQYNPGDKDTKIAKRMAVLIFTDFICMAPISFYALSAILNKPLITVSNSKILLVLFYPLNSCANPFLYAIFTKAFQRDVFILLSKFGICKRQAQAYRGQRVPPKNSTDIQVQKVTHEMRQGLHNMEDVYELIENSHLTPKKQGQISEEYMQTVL
Text: NIH Chemical Genomics Center [NCGC]
NIH Molecular Libraries Screening Centers Network [MLSCN]
PI Name: Dr. Marvin Gershengorn, NIH
Confirmation of Thyroid Stimulating Hormone Receptor Agonists
TSH is an alpha/beta heterodimeric glycoprotein hormone secreted from the anterior pituitary gland which belongs to the glycoprotein hormone family. The actions of TSH are mediated by a seven-transmembrane receptor, which upon TSH binding couples preferentially to the G-alpha (s) protein (Gs), resulting in activation of adenylate cyclase and increase in cyclic adenosine 3', 5' monophosphate (cAMP). The TSH receptor (THSR) is mainly expressed in thyroid follicular cells and regulates their growth and function. Recombinant TSH is used to activate TSHR in patients with thyroid cancer receiving thyroid hormone suppression therapy and to screen for residual tumor after surgery, but it is expensive and must be administered intramuscularly. An orally active small molecule TSHR agonist would serve as an invaluable research tool for studying TSHR pharmacology and physiology, and would have multiple advantages in therapeutic settings. However, no selective small molecule agonist of the TSH receptor exists, and no small molecule screen for TSHR agonists has ever been reported.
A confirmatory assay of putative TSHR agonists was conducted on a different TSHR transfected HEK 293 cell line, using an orthogonal detection technology to measure cAMP stimulation: antibody-based Homogeneous Time Resolved Fluorescence (HTRF).
NCGC Assay Protocol Summary:
Homogeneous Time Resolved Fluorescence (HTRF) cAMP Assay. HEK 293 cells stably transfected with a vector containing the TSHR and maintained under hygromycin selection were obtained from the laboratory of Dr. Marvin Gershengorn. […] Plates were measured using the Envision plate reader (PerkinElmer, Boston, MA) with excitation at 330 nm and emissions of 615 nm and 660 nm.
Keywords: Thyroid-stimulating hormone TSH, TSHR, TSHR agonist, quantitative high throughput screening, qHTS, HTS, probe identification, CNG, cAMP, cyclic nucleotide gated ion channel PubChem

Structure (SMILES) | activation
O=c1[nH]c(=O)n(Cc2ccco2)c(O)c1C=NC1CC1 | -0.432% [at 0.00035 µM] (inactive)
C=CCN1C(=O)C2(C(C(=O)OC)=C(N)Oc3c2c(=O)oc2ccccc32)c2ccccc21 (stereo not drawn) | 9.85% (inactive)
CCOC(=O)C1=C(N)Oc2c(c(=O)oc3ccccc23)C12C(=O)N(C)c1ccccc12 (stereo not drawn) | 3% (inactive)
